Assay results reported in PubChem BioAssay (NCI).
Where “and” joins values, the source holds several entries; their conditions need not be identical. Equal entries are not always repeated. Compounds without any hit were thinned out: in the full panel of roughly 79,000, 15% have a hit. Cut-off read from the data, not from the text of the source: active = growth inhibition above about 70%; inactive = the rest.

How the values were obtained:
[1] = NCI Yeast Anticancer Drug Screen. Data for the rad50 strain (AID 155);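 note: 0% = growth of vehicle-only cultures of the same strain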; conditions: S. cerevisiae rad50 strain growth inhibition; at 50.0 µM; stronger effect = higher value
Procedure, shortened: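 Readout: growth inhibition relative to vehicle-treated cultures. Compound exposure was carried out in a genetically defined yeast strain deficient in DNA damage repair.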

[2] = NCI Yeast Anticancer Drug Screen. Data for the mec2-1 strain (AID 157); conditions: S. cerevisiae mec2-1 strain, at 50.0 µM, stronger effect = higher value
Procedure, shortened: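 Test agents were screened against the mec2-1 yeast strain, with defined DNA repair or cell cycle alteration. Growth was scored as inhibition against vehicle-only controls.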

[3] = NCI Yeast Anticancer Drug Screen. Data for the sgs1 mgt1 strain (AID 161);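 note: 0% = growth of cultures given vehicle only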; conditions: S. cerevisiae sgs1 mgt1 strain, at 50.0 µM, stronger effect = higher value
Procedure, shortened: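 Test agents were incubated with a DNA-repair-mutant yeast strain. Growth was then read and compared against vehicle-treated controls.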

[4] = NCI Yeast Anticancer Drug Screen. Data for the cln2 rad14 strain (AID 165);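 note: 0% = growth equal to vehicle treated cultures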; conditions: S. cerevisiae cln2 rad14 strain, at 50.0 µM, stronger effect = higher value
Procedure, shortened: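 Growth of compound-exposed yeast (cln2 rad14 genotype) measured and expressed as inhibition relative to vehicle.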

[5] = NCI Yeast Anticancer Drug Screen. Data for the bub3 strain (AID 167); conditions: S. cerevisiae bub3 mutant strain, at 50.0 µM, stronger effect = higher value
Procedure, shortened: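 Readout: yeast growth inhibition, expressed relative to vehicle-only wells. The test organism is a mutant strain from a panel with lesions in DNA repair or checkpoint genes.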

[6] = NCI Yeast Anticancer Drug Screen. Data for the mlh1 rad18 strain (AID 175); conditions: S. cerevisiae mlh1 rad18 strain growth inhibition; at 50.0 µM; stronger effect = higher value
Procedure, shortened: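 In this whole-cell yeast screen, a strain with altered DNA damage repair is challenged with compound, and its growth is measured against matched vehicle-treated controls.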

Measured: growth inhibition

CC(OC(=O)c1ccccc1)C(OC(=O)c1ccccc1)C(OC(=O)c1ccccc1)c1cnn(-c2ccccc2)n1 (configuration not stated)
inactive: [1] 14.8% and 35.7% | [2] -2.35% and -1.9% | [3] 24.8% and 3.35% | [4] 19.1% and -9.45% | [5] 10.1% and 16.1% | [6] 6.7% and 32%

Nc1cc(S(=O)(=O)O)ccc1Cl
inactive: [1] 2.8% and 1% | [2] -15.7% and -2.75% | [3] 11.2% and -20.6% | [4] 10.1% and -43.9% | [5] 6.95% and 14.1% | [6] 3.95% and -13.1%

NC(Cc1cnc[nH]1)C(=O)O (configuration not stated)
inactive: [1] -15.4% and 3.95% | [2] -27.9% and 0.2% | [3] 2.35% and 16.4% | [4] -0.05% and 3.55% | [5] -4.35% and 3.9% | [6] -20.9% and -3.1%

CCC(=O)Oc1cc(C)ccc1C(C)(C)C
inactive: [1] 1.4% and -18.1% | [2] 0.8% and -19.4% | [3] 1.45% and -12% | [4] -3.7% and -1.5% | [5] -0.3% and -13.2% | [6] -3.6% and -5.85%

CC(=O)C1CC(CC(=O)O)C1(C)C (configuration not stated)
inactive: [1] 4.65% and 10.1% | [2] -7.25% and 9.75% | [3] -4.4% and 12.5% | [4] 13.9% and 10.6% | [5] -1.6% and 4.9% | [6] 3.3% and 14.9%

O=C(O)C1(O)C[C@@H](O)C(O)[C@H](O)C1 (some centres not stated)
inactive: [1] 4.9% and -19.3% | [2] 0.15% and -14.2% | [3] -3.65% and -30.1% | [4] 21.2% and 23.8% | [5] -4.65% and -2.35% | [6] 3.6% and -2.65%

O=[N+]([O-])c1ccc2c(c1)C(=Nc1ccccc1)c1cccc([N+](=O)[O-])c1-2
inactive: [1] 6.55% and -21.9% | [2] 16.2% and -12.8% | [3] 15.6% and -6.05% | [4] -36.9% and -24.8% | [5] 8.8% and 8.9% | [6] 20.3% and -26.3%

O=C(CC(=O)c1ccc(Cl)cc1)Cc1ccc2ccccc2n1
inactive: [1] 8.9% and 43.4% | [2] 29.4% and 38.6% | [3] 37.2% and 33.5% | [4] 45% and 39.2% | [5] 52.3% and 51% | [6] 45.3% and 10.2%

COc1cc2c(cc1OC)CN1CCc3cc(OC)c(OC)cc3C1C2 (configuration not stated)
inactive: [1] -1.3% and 16.1% | [2] -54.6% and 11.9% | [3] -28.2% and 14.3% | [4] 0.7% and 7.8% | [5] -51.4% and 17.4% | [6] -38.5% and 18.1%

Cc1c(C)[n+](=O)c2ccccc2n1[O-]
inactive: [1] 15.9% and 7.2% | [2] -19.1% and -4% | [3] -7.6% and 3.5% | [4] -20.6% and -2.05% | [5] -18.1% and -3.6% | [6] 5.4% and 5.85%

C1CCC(N2CN(C3CCCCC3)C2)CC1
inactive: [1] 7.7% and 0.05% | [2] -11.9% and 0.5% | [3] -17.1% and -8.8% | [4] -14.5% and 10.3% | [5] -8.85% and -19.4% | [6] -31.8% and 18%

NC(=O)Nc1ccc(Cl)cc1
inactive: [1] -17.2% and 22.5% | [2] -11.8% and -9.35% | [3] -24.8% and -5% | [4] -17.9% and -12.5% | [5] -4.2% and -17.1% | [6] -10.9% and 15.4%

Cc1ccc(S(=O)(=O)Oc2cc(N)c3c(n2)CCC3)cc1
inactive: [1] -4.7% and 5.5% | [2] -13.6% and -7.8% | [3] 7.8% and -23.3% | [4] -48.2% and 6.55% | [5] -16.2% and -0.65% | [6] -3.45% and 0.5%

NCCC(=O)c1ccccc1
inactive: [1] -8.25% and 0.05% | [2] -4.2% and 6.2% | [3] -14.6% and -1.4% | [4] -17.4% and 7.65% | [5] -19.5% and 7.95% | [6] -2.7% and 25.3%

CC(=O)OC1CCC2(C)C(CCC3(C)C2CCC2C4=CC(C)(C)CCC4(C)CCC23C)C1(C)C (configuration not stated)
inactive: [1] 14.1% and -0.45% | [2] 10% and -9.7% | [3] -10.7% and -1.75% | [4] 13.4% and -3.6% | [5] 10.6% and -4.15% | [6] 20.1% and 7.15%

CN(C)CC1CC(=O)C(CN(C)C)CC1=O (configuration not stated)
inactive: [1] 7.35% and -5.3% | [2] 1.85% and -5.7% | [3] -10.1% and -21.7% | [4] 4% and -37.1% | [5] -7.45% and -15.6% | [6] 18.6% and -8.8%

CC1CCOS(=O)O1 (configuration not stated)
inactive: [1] 6.55% and -13.5% | [2] -15% and 6.9% | [3] 19.1% and -9.65% | [4] 12.1% and 11.6% | [5] -4.45% and 7.7% | [6] 18.2% and -7%

O=C(CC(=O)c1cccnc1)NC(=O)c1ccccc1
inactive: [1] -1.05% and -34.5% | [2] -2.5% and -22.1% | [3] -1.35% and -4.05% | [4] 7.85% and 12.1% | [5] 3.9% and 7.6% | [6] -6% and -1.95%

CCCCCCCC/C=C\CCCCCCCCOCC(O)CO (configuration not stated)
inactive: [1] -8.65% and -26.1% | [2] -25.6% and -20.9% | [3] -1.8% and -4% | [4] -17.9% and 3.35% | [5] -25.4% and -31.6% | [6] -27.6% and -20.8%

CSCCC(NC(=O)COc1ccc(Cl)cc1Cl)C(=O)O (configuration not stated)
inactive: [1] -21.3% and 16.8% | [2] -35.6% and 60% | [3] -44.5% and 34.2% | [4] 6.2% and 7.2% | [5] -23.4% and 30.6% | [6] -33.3% and 52.7%

CC(C)(N)CCC(=O)O
inactive: [1] 10.3% and -0.25% | [2] 20.9% and 3.7% | [3] 12.6% and -1.85% | [4] -3.05% and -7.2% | [5] -28.7% and 11.1% | [6] 6.8% and -3.15%

COc1ccc(-c2[nH]c(=O)n(C3OC(CO)C(O)C(O)C3O)c(=O)c2C#N)cc1 (configuration not stated)
inactive: [1] 7.65% and 19.9% | [2] 5.4% and 6.1% | [3] -8.55% and 1.1% | [4] 36.9% and 13.5% | [5] 6.95% and 7.6% | [6] -78.4% and -59%
